Results taken from PubChem BioAssay (EPA / NIEHS).
Activity calls are given as the source filed them. The calls were made as follows: active = hit-call score of the fitted dose curve at least 0.9, where 1 is the maximum; inactive = score below 0.9.

Read-out: Thrombomodulin, THBD (gene 7056)
Experiment: BSK_3C_Thrombomodulin: BioMAP Diversity Plus: 3C Assay for Thrombomodulin Biomarker Activity (AID 2283029)
Settings: primary human endothelial cells (HUVEC); actives raise or lower the signal
Method: BSK_3C is a cell-based, multiplexed-readout assay that uses umbilical vein endothelium, a human vascular primary cell, with measurements taken at 24 hours after chemical dosing in a 96-well plate.BSK_3C_Thrombomodulin is an assay component measured in the BSK_3C assay. It measures Thrombomodulin antibody related to regulation of gene expression using ELISA technology.Data from the assay component BSK_3C_Thrombomodulin was analyzed into 1 assay endpoint. This assay endpoint, BSK_3C_Thrombomodulin, was analyzed with bidirectional fitting relative to DMSO as the negative control and baseline of activity. Using a type of binding reporter, gain or loss-of-signal activity can be used to understand changes in the signaling as they relate to the gene THBD. Furthermore, this assay endpoint can be referred to as a primary readout, because this assay has produced multiple assay endpoints where this one serves a signaling function. To generalize the intended target to other relatable targets, this assay endpoint is annotated to the gpcr intended target family, where the subfamily is rhodopsin-like receptor.
The levels of cell surface (or secreted, indicated by the prefix "s") biomarker endpoints were measured by ELISA. Overt cytotoxicity to cells in confluent adherent cultures (all systems other than the BT system) was assessed by measuring total protein levels using sulforhodamine B (SRB) staining in parallel cultures at the time of biomarker measurements, indicated as SRB endpoints. For proliferation assays for adherent cell types, individual cell types are cultured at sub-confluence and relative cell numbers quantified by SRB staining at time points optimized for each system (48 h: 3C and CASM3C systems; 72 h: BT and HDF3CGF systems; 96 h: SAg system). SRB was performed by staining cells with 0.1% SRB after fixation with 10% TCA and reading wells at 560 nm.Viability and proliferation of PBMC (T cells) was quantified by Alamar Blue reduction for the SAg and BT systems. For PBMC viability (referred to as PBMC Cytotoxicity within the assay endpoint names), cells were plated (75,000/well in a 96-well plate) and then chemical samples added for 1 h before addition of activators, SEB and TSST-1 (20 ng/mL final concentration each). Cells were incubated for 90 h. Then, Alamar Blue (20 uL/well) (Invitrogen, Cat DAL1100) was added for 6 h, and the plates were read with a fluorescence microplate reader at 546/580 nm (excitation/emission). For PBMC proliferation, cells were plated and activated as above but incubated for only 16 h prior to addition of Alamar Blue. Plates were read after 6 h.

With CO/N=C(/C1=NOCCO1)c1ccccc1Oc1ncnc(Oc2ccccc2Cl)c1F as the compound, how does the outcome read?
Its outcome is “inactive”.

With Cn1c(-c2ccccc2)cc(-c2ccccc2)[n+]1C as the compound, how does the outcome read?
Its outcome is “inactive”.

O=c1n(Cl)c(=O)n(Cl)c(=O)n1Cl was tested. Which outcome did it give?
Its outcome is “inactive”.

With OC(c1ccc(Cl)cc1)(c1ccc(Cl)cc1)C(Cl)(Cl)Cl as the compound, how does the AC50 read?
The AC50 was 0.258 µM (active).

N#Cc1c[nH]cc1-c1cccc2c1OC(F)(F)O2 was tested. Which outcome did it give?
The outcome was “inactive”.

Nc1cnn(-c2ccccc2)c(=O)c1Cl was tested. Which outcome did it give?
The outcome was “inactive”.

CCC(C)n1c(=O)[nH]c(C)c(Br)c1=O (stereo not given) was tested. Which outcome did it give?
Its outcome is “inactive”.

Which AC50 does the source give for Cc1ccc(N=CN(C)C=Nc2ccc(C)cc2C)c(C)c1 here?
Its AC50 is 20 µM (active).

For CCOP(=O)(OCC)Oc1nc(Cl)c(Cl)cc1Cl, which outcome is on record?
The outcome was “inactive”.

With CCN(CC)C(=O)C(C)Oc1cccc2ccccc12 (stereo not given) as the compound, how does the outcome read?
Its outcome is “inactive”.

Which outcome does the source give for CCOC(=O)C(C)OC(=O)c1cc(Oc2ccc(C(F)(F)F)cc2Cl)ccc1[N+](=O)[O-] (stereo not given) here?
Its outcome is “inactive”.

For COP(=S)(OC)SCn1nnc2ccccc2c1=O, which outcome is on record?
Its outcome is “inactive”.

With CC(C)N1C(=O)N(c2ccccc2)CSC1=NC(C)(C)C as the compound, how does the outcome read?
The outcome was “inactive”.

With C=C(C)CN(CC)c1c([N+](=O)[O-])cc(C(F)(F)F)cc1[N+](=O)[O-] as the compound, how does the outcome read?
The outcome was “inactive”.

Which outcome does the source give for CC1(C)C(C(=O)OC(C#N)c2cccc(Oc3ccccc3)c2)C1(C)C (stereo not given) here?
The outcome was “inactive”.

Which outcome does the source give for CS(=O)(=O)c1cc(C(F)(F)F)ccc1C(=O)c1cnoc1C1CC1 here?
The outcome was “inactive”.

How did the outcome turn out when CN=C=S was run?
Its outcome is “inactive”.

Which outcome does the source give for Clc1cccc(C(Cl)(Cl)Cl)n1 here?
The outcome was “inactive”.

How did the outcome turn out when CCCCC(O)(Cn1cncn1)c1ccc(Cl)cc1Cl (stereo not given) was run?
Its outcome is “inactive”.

With CC(C)C1(C)N=C(c2ncccc2C(=O)O)NC1=O (stereo not given) as the compound, how does the outcome read?
The outcome was “inactive”.

Which outcome does the source give for CCCCC(C#N)(Cn1cncn1)c1ccc(Cl)cc1 (stereo not given) here?
The outcome was “inactive”.

With Cc1nc(N(C)C)nc(OC(=O)N(C)C)c1C as the compound, how does the outcome read?
The outcome was “inactive”.

With COP(=S)(OC)Oc1ccc([N+](=O)[O-])c(C)c1 as the compound, how does the outcome read?
The outcome was “inactive”.

Which outcome does the source give for CCOc1nc(F)cc2nc(S(=O)(=O)Nc3c(Cl)cccc3Cl)nn12 here?
The outcome was “inactive”.

How did the AC50 turn out when CCOP(=S)(OCC)Oc1nc(Cl)n(C(C)C)n1 was run?
Its AC50 is 3.97 µM (active).

With O=P(O)(O)CCCl as the compound, how does the outcome read?
Its outcome is “inactive”.

Which outcome does the source give for CCCC(=NOCC)C1=C(O)CC(CC(C)SCC)CC1=O (stereo not given) here?
The outcome was “inactive”.

With CNC(=O)Oc1cccc2ccccc12 as the compound, how does the outcome read?
The outcome was “inactive”.

With COc1cc(OC)nc(NC(=O)NS(=O)(=O)c2ncccc2OCC(F)(F)F)n1 as the compound, how does the outcome read?
Its outcome is “inactive”.

How did the outcome turn out when CCN(CC)c1nc(C)cc(OP(=S)(OC)OC)n1 was run?
The outcome was “inactive”.

How did the outcome turn out when O=C(Nc1ccccc1-c1ccc(Cl)cc1)c1cccnc1Cl was run?
Its outcome is “inactive”.

O=C(O)c1c(Cl)ccc2cc(Cl)cnc12 was tested. Which outcome did it give?
Its outcome is “inactive”.

Which outcome does the source give for CC1(C)CCC(=Cc2ccc(Cl)cc2)C1(O)Cn1cncn1 (stereo not given) here?
The outcome was “inactive”.

O=C1C2CC=CCC2C(=O)N1SC(Cl)(Cl)Cl (stereo not given) was tested. Which outcome did it give?
The outcome was “inactive”.

Which outcome does the source give for CCOc1cc(C(C)(C)C)ccc1C1COC(c2c(F)cccc2F)=N1 (stereo not given) here?
The outcome was “inactive”.

Which outcome does the source give for CC1(C)C(C=C(Cl)Cl)C1C(=O)OC(C#N)c1cccc(Oc2ccccc2)c1 (stereo not given) here?
Its outcome is “inactive”.

Which outcome does the source give for COP(=O)(OC)O/C(C)=C/C(=O)N(C)C here?
Its outcome is “inactive”.

Which outcome does the source give for C=CCOC(=O)C(C)(C)OC(=O)c1cc(-n2c(=O)cc(C(F)(F)F)n(C)c2=O)ccc1Cl here?
The outcome was “inactive”.

How did the outcome turn out when N#CN=C1SCCN1Cc1ccc(Cl)nc1 was run?
The outcome was “inactive”.

How did the outcome turn out when CCSC(=O)N1CCCCCC1 was run?
Its outcome is “inactive”.
